What all share (test): NCI-60 one-dose screen, 48 h (100 = growth as untreated, 0 = no growth, -100 = all killed)
What all share (conditions): 10 µM unless noted

Test [1] has as its system SR leukemia.
The subject of test [2] is RPMI-8226 leukemia.
In test [3] the test system is OVCAR-8 ovarian.
Test [4] has as its system OVCAR-5 ovarian.
In test [5] the test system is OVCAR-4 ovarian.
The test system of test [6] is IGROV1 ovarian.
Test [7] has as its system OVCAR-3 ovarian.
Test [8] relates to HS 578T breast.
Test [9] relates to NCI/ADR-RES ovarian.
Test [10] has as its system SK-OV-3 ovarian.

Where “and” joins values, the source holds several entries; their conditions need not be identical. Equal values may be shown once. About 83,000 compounds went through this panel and 20% of them were active in at least one assay; those are over-represented in the sample as a whole.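 Cell lines were cultured in 96-well plates, exposed to a single compound concentration, and assessed for percent growth 48 hours later.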 Values without a mark were called inactive. Calls of active or inactive are those of the source. How the source made its calls: active means growth percent below 10; inactive means the rest.

In the case of `CC1(C)C(N)=Nc2cc(OCCCN3Cc4ccc(OCCc5cn(CC(=O)N6CCC(CCN7CCCC7)CC6)nn5)cc4C3)c(OCC3CC3)cc21`, the growth was 115% in test [1]; 88.8% in test [2]; 92% in test [3]; 95% in test [4]; 94.6% in test [5]; 101% in test [6]. Also, the growth in test [7] is 114%; in test [8] it was 97.2%; in [9] it was 103%.
Regarding `COC1=CC(=O)C(OC)=C(O)C1=O`, the growth in [1] is 107%; in [2] it was 110%; in test [3], 103%; in [4], 95.2%; in test [5] it was 90.8%; in test [10], 91%. Moreover, the growth was 103% in test [6], 113% in test [8] and 101% in test [9].
`Cc1nonc1-c1ccc2c(c1)OCO2`: the growth in test [1] was 104%; in test [2], 94.1% and 91.7%; in test [3], 98.2% and 96.7%; in test [4], 111% and 121%; in test [5], 108% and 97.2%; in test [10] it was 97.3% and 107%. Moreover, the growth was 108% and 116% in test [6]; 107% and 145% in [8]; 97.7% in [9].
As for `COc1ccc(-c2cc(=O)c3c(O)cc(O)cc3o2)cc1`, the growth in test [1] is 59.9% and 69.1%; in test [2], 87.6% and 87.3%; in [3] it was 103% and 90.2%; in test [4], 112% and 130%; in test [5] it was 118% and 102%; in test [10] it was 112% and 135%. Further, the growth is 125% and 113% in test [6]; 120% and 97% in test [8]; 99.6% and 99.1% in [9].
For the molecule `COc1ccc(-c2nn3c(-c4cc(F)c(Cl)cc4Cl)nnc3s2)cc1`, the growth in test [1] was 13.1%; in test [2], 29.9%; in test [3] it was 67.5%; in test [4], 59.5%; in test [5], 80%; in test [6] it was 40.6%. Moreover, the growth in [7] is 27.8%; in test [8] it was -20.6% (active); in test [9] it was 3.63% (active).
`Cc1cccc(Cc2cnc(NC(=O)CCCOc3ccc(Cl)cc3)s2)c1`: the growth is 18.4% in test [1]; 22.9% in test [2]; 37.6% in [3]; 36.2% in test [4]; 31.3% in test [5]; 36.4% in [10]. The growth is 39.1% in test [6], 21.4% in test [8] and 32.3% in test [9].
Regarding `COCCn1cc(-c2nc(-c3cn(CCOC)c4ncccc34)cs2)c2ccccc21`, the growth in [1] is 102%; in test [2] it was 45.2%; in test [3] it was 97.7%; in [4], 46%; in test [5] it was 23.1%; in test [10], 63.3%. Moreover, the growth is 36.7% in test [6], 86.7% in test [8] and 95.2% in [9].
For the molecule `CCN(CC)CC(=O)Nc1ccc2ncnc(Nc3ccc(Oc4cccc(F)c4)c(Cl)c3)c2c1`, the growth in test [1] was 2.54% (active); in test [2] it was 27.6%; in test [3], 76.1%; in test [4], 80.8%; in [5] it was 52.6%; in test [6] it was 18%. For the same molecule, the growth in [7] is 52.7%; in test [8] it was 79.5%; in test [9], 69.6%.
Regarding `O=C(Nc1ccccc1C(=O)N/N=C(\c1ccccc1)c1ccccn1)c1ccccc1`, the growth in test [1] was 4.3% (active); in [2], 20.8%; in test [3], 13.2%; in test [4], 31.9%; in [5], 12.7%; in test [10], 10.7%. The growth was 20.9% in test [6], 65.2% in test [8] and 9.54% (active) in [9].
With `COc1ccc2c(O)c(/C=C3\N=Nc4nc(C)ccc43)oc2c1CC1CCNCC1`, the growth in [1] is -27.5% (active); in test [2], 96.7%; in [3] it was 68.4%; in test [4] it was 65%; in test [5] it was 74.2%; in [10] it was 80.8%. Moreover, the growth in test [6] was 60.8%; in [8], 57.9%; in test [9], 104%.
`COc1ccc(CCNC(=O)COc2cc3c(Nc4ccc(F)c(Cl)c4)ncnc3cc2OC)cc1OC`: the growth is 82.3% in [1]; 90.1% in [2]; 103% in test [3]; 65.4% in test [4]; 92.4% in test [5]; 89.8% in test [10]. In addition, the growth is 46.3% in test [6], 92.4% in [8] and 85.6% in test [9].
With `ON=C1CCCCCCCC1`, the growth is 90.9% and 97.5% in [1]; 103% and 102% in test [2]; 102% and 107% in test [3]; 103% and 105% in test [4]; 115% and 113% in test [5]; 113% and 111% in [6]. For the same molecule, the growth in [7] was 111%; in test [8], 107% and 108%; in [9], 103% and 105%.
With `Nc1nc(Nc2ccc(F)cc2)nn1C(=O)c1cc(Cl)ccc1Cl`, the growth in [1] was 37.5%; in test [2], 97.1%; in test [3] it was 68.4%; in [4], 59.5%; in [5], 92.8%; in [10] it was 118%. The growth in test [6] is 62.6%; in [8] it was 56.1%; in [9], 69.1%.
